Bioassay records from PubChem.
PPC-1+TRAIL kill = kills PPC-1 cancer cells in the presence of TRAIL | PPC-1 cells + TRAIL, ATPLite viability luminescence | cell killing (% activity), % at 4 µM or 5 µM | 220,000 compounds, 0.41% hits;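 active means cell killing above 50% in the first pass at 4 µM, then a duplicate retest at 5 µM averaging 50% or more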;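 further: plate controls were cells with TRAIL plus DMSO for no effect and medium-only wells lacking cells for full effect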
HSF1 inh = HSF1 inhibition | NIH3T3-HGL HSE-luciferase, MG132-induced, luminescence 8 h; stronger effect = lower value | activity change, negative = inhibition, % at 7.5 µM (by protocol) | 300,000 compounds, 0.77% hits | AID 2098;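 active means more than half of replicate wells show activity change below -50%, luminescence cut by over half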;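 further: luciferase reports HSF-1 transcriptional activity via heat shock element; 0% = median of DMSO wells and -100% = zero luminescence signal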
STAT1 inh-1 = STAT1 signaling inhibition; NIH 3T3 STAT1-luciferase reporter, IFN-gamma, luminescence; inhibition, % at 5.5 µM; 200,000 compounds, 0.35% hits; AID 920;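 active means inhibition above a set limit, the mean inhibition across all tested compounds plus 3 SD, cut at about 34% in these data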;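 further: 0% = IFN-gamma with DMSO and 100% = IFN-gamma with 300 µM nifuroxazide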
HSP90 inh = inhibitors of HSP90 luciferase refolding in rabbit reticulocyte lysate; 290,000 compounds, 0.91% hits; luciferase refolding luminescence, 3 h; inhibition, % at 5.6 µM;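 active means inhibition above the screen-wide mean plus 3 SD, computed separately per campaign, cut at about 16% in these data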;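 further: 0% = DMSO wells and 100% = 60 µM geldanamycin wells; inhibitors lower the luminescence because luciferase stays unfolded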
TRAIL sens C8 = caspase-8 TRAIL sensitization | NB7+C8 cells + TRAIL, ATPlite viability luminescence | inhibition (viability loss, TRAIL sensitization), % at 10 µM | 360,000 compounds, 1% hits;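 active means compounds causing at least 50% loss of cell viability in the single-dose screen, relative to plate controls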
STAT3 blocker = STAT3 signaling inhibition; 190,000 compounds, 0.89% hits; U3A cells, IL-6 STAT3-luciferase reporter, luminescence; host cell line lacks STAT1; inhibition, % at 5.5 µM;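 active means inhibition above the mean inhibition across all screened compounds plus 3 SD, cut at about 44% in these data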;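 further: 0% = DMSO only wells and 100% = 100 µM nifuroxazide control wells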
STAT1 inh-2 = confirmation of STAT1 signaling inhibitors; NIH 3T3 STAT1-luciferase reporter, IFN-gamma, luminescence; inhibition, % at 5.5 µM; 200 compounds, 55% hits; AID 1263; shares compounds with STAT1 inh-1;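 active means triplicate mean inhibition exceeding the hit cutoff computed for the primary STAT1 screen, cut at about 35% in these data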;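 further: 0% = DMSO with IFN-gamma and 100% = 300 µM nifuroxazide with IFN-gamma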
NFkB inh STAT1ct = counter-screen for STAT1 inhibitors: NF-kappaB inhibition; AID 1303; HEK293T NF-kB luciferase reporter, TNF-alpha induced, luminescence; 200 compounds, 30% hits; inhibition, % at 5.7 µM; shares compounds with STAT1 inh-1;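 active means inhibition above the mean of solvent-only control wells plus 3 SD of those wells, cut at about 15% in these data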;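 further: 0% = DMSO with TNF-alpha and 100% = MG-132 control with TNF-alpha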
STAT3 inh 2 = counter-screen for STAT1 inhibitors: STAT3 inhibition; shares compounds with STAT1 inh-1; U3A cells, IL-6 STAT3 luciferase reporter, luminescence; cells lacking STAT1; inhibition, % at 5.7 µM; 200 compounds, 20% hits;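 active means inhibition above the mean of solvent-only control wells plus 3 SD, set per campaign, cut at about 25% in these data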;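 further: 0% = IL-6 plus DMSO and 100% = IL-6 plus nifuroxazide control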
* = called active by the depositor; ? = inconclusive; . = no result given. Rows were chosen to be rich in hits. Some 2.4% of all compounds tested hit in one or more screens of this group.

SMILES	PPC-1+TRAIL kill	HSF1 inh	STAT1 inh-1	HSP90 inh	TRAIL sens C8	STAT3 blocker	STAT1 inh-2	NFkB inh STAT1ct	STAT3 inh 2
COc1ccccc1-c1cc(C(F)(F)F)nc(S(=O)(=O)CCCC(=O)N2CCOCC2)n1	7.1	?	42.6*	3.5	-8.4	6.3	44.4*	0.6	6.6
Cc1ccc(NC(=O)c2cc(C)n(-c3cccc(C)c3)c2C)cc1	19.6	-70.3*	65.4*	5.3	30.1	15.7	4.8	0.4	-14.1
COc1ccc(CCNC(=O)Cn2c(=O)n(-c3ccc(C)c(F)c3)c(=O)c3sccc32)cc1OC	-6.3	-8.5	52.0*	-0.8	2.6	3.5	44.7*	16.4*	19.1
O=C(O)c1ccc(N/N=C/c2cc3c(cc2[N+](=O)[O-])OCO3)cc1	15.4	-9.2	35.8*	8.2	-10.5	36.0	65.1*	44.9*	15.2
Oc1ccc(O)c(C=NNC(=S)NC2CC3CC2C2C=CCC32)c1 (stereo not given)	.	.	.	.	27.6	.	.	.	.
COc1ccccc1Nc1nc(-c2c(C)nc3ncccn23)cs1	.	2.5	39.2*	-4.2	24.0	39.7	36.5*	4.6	30.3*
O=C(C1CCC(CNc2nc(=S)[nH]c3ccccc23)CC1)N1CCN(c2ccc(F)cc2)CC1 (stereo not given)	1.4	-5.9	48.0*	-1.0	10.5	5.6	33.2	5.8	18.6
Cc1cc(C(=O)COc2cccnc2[N+](=O)[O-])c(C)n1Cc1cccs1	7.7	-7.6	13.1	8.2	18.0	32.5	.	.	.
COC(=O)c1ccc(NC(=O)CSc2nc3cccnc3n2C)cc1	17.3	3.9	11.4	11.4	11.8	40.0	.	.	.
COc1cc2nc(N(C)C)nc(N)c2cc1OC	4.5	-7.9	-8.0	0.3	1.3	-8.7	.	.	.
Cc1cc(O)ccc1N1C(=O)c2cccc3cc([N+](=O)[O-])cc(c23)C1=O	9.0	-3.2	46.4*	1.1	-2.3	16.8	30.2	0.0	9.4
CS(=O)(=O)c1ccc(C(=O)N2CCN(Cc3ccccc3)CC2)cc1	20.4	-6.9	-5.2	1.8	-0.1	7.3	.	.	.
CC(NC(=O)C1CCN(CCOc2ccc(Cl)cc2)CC1)c1cccc2ccccc12 (stereo not given)	.	.	.	.	22.8	.	.	.	.
COc1ccc([C@H]2N[C@]3(CCCN(Cc4ccc(C(F)(F)F)cc4)C3=O)[C@H]3C(=O)N(C)C(=O)[C@@H]23)cc1	.	.	.	.	-2.2	.	.	.	.
Cc1cc(C)n(S(=O)(=O)/C=C/c2ccccc2)n1	27.0	53.5	37.9*	5.4	-6.0	29.3	42.4*	-3.2	3.5
COc1cccc(NC(=O)CSc2nnc(-c3cc(C)n(-c4ccccc4)c3C)o2)c1	11.3	-53.3*	39.6*	6.7	12.7	14.6	18.2	8.5	-23.4
O=C(c1ccco1)N1CCN(C(=O)C2CCCN(S(=O)(=O)Cc3ccccc3)C2)CC1 (stereo not given)	11.9	-3.1	-5.9	-1.9	3.4	5.6	.	.	.
O=C1COC(c2ccccc2O)=NN1CCCl	.	.	.	.	-1.0	.	.	.	.
N#C/C(=N\Nc1cccc([N+](=O)[O-])c1)C(=O)c1ccc(Br)cc1	9.7	2.0	69.2*	-5.9	41.3	37.7	43.8*	12.1	29.1*
CCOC(=O)N1CCN(C(=O)c2ccc(NC(=O)c3ccc(C)cc3)cc2)CC1	20.1	-26.8	68.1*	3.4	0.4	9.1	61.1*	0.0	10.9
Cc1nn(Cc2ccc(Cl)c(Cl)c2)c(C)c1NC(=O)c1cc(-c2ccc3c(c2)OCO3)on1	18.6	4.0	36.6*	0.6	11.6	13.1	26.8	7.8	18.1
COCCN(C(=O)CCC(=O)Nc1ccccn1)C(C(=O)NC(C)C)c1ccc(C)cc1 (stereo not given)	.	2.6	.	-0.5	14.6	.	.	.	.
